# Screening results (PubChem)
# Mito fusion yeast: inhibitors of mitochondrial division or activators of mitochondrial fusion; S. cerevisiae fusion-defective mutant growth rescue, CellTiterGlo 48 h; Potency, µM (doses to about 46.1 µM), for inactives: top-dose growth rescue (activation), usual class: activators; 320,000 tested, 0.23% active; further: % of control where 0% means no effect; nearly all actives have a fitted effect of over 45% in size
#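 Temperature-sensitive fusion-defective S. cerevisiae (e.g. fzo1-1, mgm1-5) were grown with compound in YPEG medium (3% ethanol, 3% glycerol) for 48 hours at 37C. Growth rescue was measured as viability by CellTiterGlo luminescence after 10 minutes at ambient.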
# FUS yeast rescue: FUS proteinopathy suppression in yeast. S. cerevisiae FUS-expressing, growth rescue, OD600, 24 h. Potency, µM (highest dose often 76.6 µM), actives largely listed as activators. 390,000 tested, 0.24% active. AID 1347120;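 further: plate controls were DMSO vehicle for no effect and reference control for full effect; nearly all actives have a fitted effect of over 55% in size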
#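 Cultures pregrown in 2.5% raffinose medium are shifted to minimal medium containing 2% galactose to express toxic FUS. Compounds are tested at several concentrations. After 24hr at 30C, growth is quantified at 600 nm absorbance.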
# aSyn yeast inh: alpha-synuclein toxicity inhibition in yeast; Yeast expressing alpha-synuclein, growth rescue, BacTiter-Glo, 24 h; Potency, µM (doses to about 46.1 µM), for the others: top-dose growth rescue (activation), usual class: activators; 370,000 tested, 0.14% active; AID 652106; further: % of control where 0% means no effect; nearly all actives have a fitted effect of over 65% in size
#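 Rescue of yeast growth: cells expressing toxic alpha-synuclein, induced in galactose at OD600 0.02, incubated with compound 24 h at 30 C. ATP luminescence quantified growth; inhibitors of toxicity appear as activators.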
# Abeta yeast res: restores growth of yeast expressing A-beta42 peptide; yeast expressing A-beta42, growth rescue, OD600, 48 h; response scale: 0% DMSO, 100% iron-clioquinol control; Potency, µM (top dose mostly 46.1 µM), usual class: activators; 410,000 tested, 0.063% active; AID 1347071; further: nearly all actives have a fitted effect of over 55% in size
#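 Growth rescue measured by 600 nm absorbance after 48 h yeast culture at 30 C with compound. Values normalized between DMSO and an equimolar ferric chloride plus clioquinol control.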
# TDP-43 yeast inh: rescues yeast growth from TDP-43 toxicity | TDP-43 expressing yeast growth rescue, BacTiter-Glo, 24 h | Potency, µM (doses to about 46.1 µM), for inactives: at the highest dose growth rescue (activation), usual class: activators | 410,000 tested, 1.8% active; further: % of control where 0% means no effect; nearly all actives have a fitted effect of over 50% in size
#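 Yeast expressing TDP-43 (pregrown in raffinose, seeded at OD600=0.02 in galactose medium) exposed to compounds 24 hr at 30 deg C. Growth read by BacTiter-Glo luminescence; rescue of toxicity appears as increased signal.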
# An asterisk follows results filed as active; i = inactive; u = inconclusive; x = not tested or not shown; [ ] = remark or other dose. The list is not random: actives were taken first. Their share in the collection is about 2.2%. The call rests on the fitted dose curve; in most records, active means well fitted curve in the direction sought with a large enough effect; inconclusive means small, poorly fitted or top-dose-only effect, or another doubt; inactive means no such curve, though single readings can be large; an effect the other way counts as inactive or inconclusive. Potency means the concentration at half of the fitted maximal effect.
SMILES,Mito fusion yeast,FUS yeast rescue,aSyn yeast inh,Abeta yeast res,TDP-43 yeast inh
CCOc1ccccc1-c1ccc(C(=O)NCc2ccccc2)o1,u,i,3.4%,i,15.8µM*
COc1cccc(-c2nc(NCc3cccnc3)c3ccccc3n2)c1O,-5.4%,i,2.4%,i,3.9%
Nc1c(C(=O)c2ccccc2)sc(Nc2ccc(Cl)c(Cl)c2)c1C(=O)Nc1ccccc1,x,i,x,i,19.7%
Nc1nc(Nc2ccccc2)nc(NCc2ccco2)c1[N+](=O)[O-],u,i,9.5%,i,20µM*
Cc1cc(C)n2nc(SCc3cccc(F)c3)nc2n1,21.7%,i,0.2%,i,17.8µM*
COc1ccc(-c2cc(NCc3ccc(C)cc3)n3cnnc3n2)cc1,x,i,x,i,11.2µM*
CS(=O)(=O)c1ncc(Cl)c(C(=O)N2CCN(c3cccc(Cl)c3)CC2)n1,x,i,9.0%,i,12.6µM*
Cc1ccc(CCNC(=O)c2ccc3c(c2)N(Cc2cccc(Cl)c2)C(=O)c2ccccc2S3(=O)=O)cc1,x,i,x,i,3.8%
CCSc1ccc([C@@H]2[C@H]3C(=O)N(CC)C(=O)[C@H]3[C@]3(C(=O)OC)CCCCN23)cc1,15.4%,i,6.3%,i,-23.5%
C(=C\c1ccnc2ccccc12)/c1ccc(N(Cc2ccccc2)Cc2ccccc2)cc1,x,x,-1.9%,x,x
O=[N+]([O-])c1cccc(-c2nn(-c3ccccc3)cc2CO)c1,26.8%,i,5.2%,i,12.6µM*
Cc1cccn2c(=O)c(/C=C(\C#N)c3nc4ccccc4n3C)c(Oc3ccc(Br)cc3)nc12,x,i,x,i,-12.5%
COc1ccc(Cn2c(=O)sc3ccccc3c2=O)cc1,-3.5%,i,u,i,11.2µM*
Cc1ccc(C(=O)c2cn(Cc3ccccc3C)c3nc(C)ccc3c2=O)cc1,x,25.1µM*,x,i,u
O=c1c2ccc([N+](=O)[O-])cc2ncn1CCOc1ccccc1,-2.9%,i,3.2%,i,23.0%[9.22 µM]
Cc1ccc(S(=O)(=O)N2[C@@H](c3ccc(F)cc3)C(C(=O)O)=CC[C@H]2c2ccc3c(c2)OCO3)cc1,-1.0%,i,-13.9%,i,17.8µM*
COC(=O)C1=C(O)CSC1=Nc1ccc(C)cc1,-8.2%,x,9.1%,i,15.8µM*
COc1ccccc1CCNC(=O)CCc1c(C)c2cc3c(C)coc3c(C)c2oc1=O,x,i,x,i,3.6%
O=C(COC(=O)c1cc([N+](=O)[O-])ccc1N1CCOCC1)NCc1ccccc1,x,i,-4.5%,i,-7.9%
CN(C)CCN(Cc1ccco1)S(=O)(=O)c1cc2c(cc1Cl)NC(=O)CO2,x,i,x,i,5.3%
O=C(/C=C/c1ccccc1)CC(O)(c1ccccc1)C(F)(F)F (configuration not stated),-9.7%,i,u,i,12.6µM*
Cc1cccc2cc(CN(Cc3nnnn3C3CCCCC3)C3CCCC3)c3nnnn3c12,11.2µM*,i,12.9%,i,u
O=C(COC(=O)CCc1ccccc1)NNC(=O)c1ccccc1,x,i,0.1%,i,-14.7%
O=C(CN1CCN(Cc2ccccc2Cl)C1=O)NCc1ccccc1Cl,x,i,x,i,25.4%
Cn1nc(C(=O)NCc2ccccc2)c2c1-c1ccccc1SC2,x,i,x,i,20µM*
SMILES,Mito fusion yeast,FUS yeast rescue,aSyn yeast inh,Abeta yeast res,TDP-43 yeast inh
O=C(c1cc(C2CC2)nn1-c1ccccc1)N1CCN(Cc2ccccc2F)CC1,28.5%,i,-0.4%,i,-5.3%
S=C(NCCc1ccccc1)N1CCC2CC1c1cc(-c3ccc4c(c3)OCO4)ccc12 (configuration not stated),x,i,-10.8%,i,u
CCOc1cccc(-c2nnc3sc(C4CCCCC4)nn23)c1,15.7%,u,-5.3%,i,17.8µM*
COC(=O)[C@@]12CCCCN1[C@H](c1ccc(-c3ccccc3)cc1)[C@H]1C(=O)N(C)C(=O)[C@H]12,u,i,2.5%,i,12.4%
Cc1ccc(SC[C@H](C)CN2CCC(NC(=O)OCc3ccccc3)CCC2=O)cc1 (some centres not stated),x,u,25.1µM*,i,u
O=C(CC1C(=O)OCCN1Cc1ccccc1)Nc1cccc(Cl)c1 (configuration not stated),x,i,x,i,17.8µM*
COc1ccc(OCC(=O)Nc2ccc(S(=O)(=O)Nc3nc(C)cc(C)n3)cc2)cc1,-4.4%,i,-5.3%,i,0.0%
Nc1ccc(Sc2ccc([N+](=O)[O-])cc2)cc1,-6.4%,i,20µM*,i,u
COc1ccc(CN(C(=O)Nc2cc(C)ccc2C)C2CCN(C(C)=O)CC2)cc1,x,i,x,i,1.7%
Cc1nnc(SCc2ccc(C(=O)Nc3cc(Cl)ccc3C)cc2)s1,u,i,0.2%,i,10µM*
O=C(O)c1ccccc1C(=O)OC1CCCC2CCCC21 (configuration not stated),x,x,17.7%,i,22.4µM*
CC(C)C[C@H]1CN(CCCC[C@H]2CNC(=O)C(=O)N2CCc2ccc(O)cc2)C(=O)C(=O)N1CCc1ccccc1,x,i,2.7%,i,19.8%
Cc1ccc(CNC(=O)COC(=O)c2nc(-c3ccccc3)oc2C)cc1,29.8%,i,1.0%,i,35.5µM*
Cc1ccc(S(=O)(=O)N2[C@@H](c3ccccc3)C(C(=O)O)=CC[C@H]2c2cccc(Cl)c2)cc1,-1.9%,i,-22.6%,i,35.5µM*
O=C(COC(=O)Cc1ccc(Cl)cc1Cl)Nc1ccccc1OC(F)F,13.0%,i,8.6%,i,20µM*
Cc1ccc2c(c1)N(CC(=O)c1cccc(Cl)c1)C(=O)C(C)O2 (configuration not stated),0.0%,x,10.0%,i,25.4%
O=Cc1ccc(-c2ccc(Cl)cc2Cl)[nH]1,-3.3%,i,10.0%,i,20µM*
O=C(NNC1=C(C(=O)C(F)(F)F)CCC1)c1ccccc1O,-3.3%,i,-8.9%,i,-18.0%
CC(C)(Oc1ccc(Cl)cc1)C(=O)N1CCN(c2ccccn2)CC1,14.1µM*,i,11.9%,i,1.3%
COc1cc(-c2ccno2)ccc1S(=O)(=O)N1CCN(c2cccc(Cl)c2)CC1,x,i,x,i,u
O=C(COC(=O)/C=C/c1ccc(C(F)(F)F)cc1)NC1CCCC1,3.8%,i,10.8%,i,10µM*
CN1OC[C@@H]2CN(S(=O)(=O)c3cccc(C(F)(F)F)c3)[C@H](c3ccc(N4CCCCC4)cc3)C[C@@H]21,x,i,0.7%,i,0.0%
